According to PubChem BioAssay (NCATS):
Several values for one entry are separate records, joined by “and”; a condition that tells them apart may be missing. Equal values may be shown once. Records with an inconclusive call do not appear. Activity calls are given as the source filed them. Unless noted, calls come from the whole dose curve; as a rule, active = well fitted curve in the direction sought with a large enough effect; inconclusive = small, poorly fitted or top-dose-only effect, or another doubt; inactive = no such curve, though single readings can be large; an effect the other way counts as inactive or inconclusive.

Assays:
[1] = Cell Viability - Jurkat (AID 426;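 active = dose-dependent loss of cell ATP signal giving a full or clear fitted curve, ranked by lower potency value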;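 note: potency is the fitted concentration of half-maximal effect; cells exposed to compound for 40 hours at 37 °C before ATP read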); conditions: qHTS
In short: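 Cells of the human T-cell leukemia line Jurkat (E6-1) are seeded at 5000 per well, treated with compound across a concentration range for 40 hours at 37 °C, then lysed with CellTiter-Glo; luminescence reports ATP.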

[2] = Cell Viability - HepG2 (AID 433; calls by dose curve;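 note: potency is the fitted concentration of half-maximal effect; potency for ATP loss meaning cytotoxicity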); conditions: qHTS
In short: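 In this qHTS format, a 40 h, 37 °C compound incubation of HepG2 cells in complete medium precedes a 20 min CellTiter-Glo step at room temperature. Tamoxifen and doxorubicin serve as positive controls; Hill-equation fits yield AC50.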

[3] = target: Mitogen-activated protein kinase 10 (Mus musculus) (UniProt Q61831); test: JNK3 AlphaScreen Assay (AID 530; active = well fitted curve in either direction with a large enough effect, not every such curve was filed as active;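 note: kinase came from lysate of stimulated human HepG2 cells; signal reports phosphorylation of biotinylated GST-cJun 1-79 at Ser73 with 10 µM ATP; % is set by controls: 0 for no effect and ±100 for the full control effect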); conditions: JNK3 lysate, c-Jun phosphorylation; series mostly up to 57.1 µM
In short: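 qHTS titrations with 15 min compound pre-incubation before adding ATP (10 uM final). Read-out: AlphaScreen of Ser73-phosphorylated biotin-GST-cJun using HepG2 lysate JNK3 activated by IL-1β and TNFα.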

[4] = Cell Viability - HUV-EC-C (AID 542); conditions: HUV-EC-C endothelial cell viability, qHTS; series mostly up to 92.2 µM; note: % is set by controls: 0 for no effect and ±100 for the full control effect; nearly all actives have a fitted effect of over 35% in size
In short: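 Cells were seeded at 1000 per well and incubated 5 hr at 37 °C before compound addition. After 40 hr at 37 °C, CellTiter-Glo reagent was added for 20 min and luminescence read. AC50 values came from Hill-equation modelling.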

[5] = Cell Viability - H-4-II-E (AID 543); conditions: H-4-II-E rat hepatoma viability; series mostly up to 92.2 µM; note: % is set by controls: 0 for no effect and ±100 for the full control effect; nearly all actives have a fitted effect of over 35% in size
In short: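 Cells seeded at 1500 per well and rested 5 hr; compounds added; 40 hr incubation at 37 °C; CellTiter-Glo added, 20 min at room temperature; luminescence read. Hill-equation fits gave AC50.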

[6] = Cell Viability - Mesenchymal (AID 546); conditions: mesenchymal cells viability, qHTS; activity change, negative = cytotoxicity: at 91.7 µM (top of the series);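 note: cells exposed to compound for 40 hours before reading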
In short: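 CellTiter-Glo luminescence (intracellular ATP, 20 min room temperature) after 40 hr compound exposure at 37 °C of 1000 glomerulus-derived human kidney mesenchymal cells/well; AC50 values obtained by fitting qHTS concentration-response data to the Hill equation.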

[7] = Cellular Toxicity (caspase-3) HepG2 (AID 654); conditions: HepG2 caspase-3 activation, luminescence, 0% = DMSO only, 100% = tamoxifen; series mostly up to 92.2 µM;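 note: cells exposed to compound for 16 hours before reading; 0% = DMSO alone and 100% = caspase signal from 100 µM tamoxifen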
In short: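 Caspase 3/7 activation in HepG2 is measured as rising luminescence after a 16 hr treatment at 37 °C. Values are scaled between DMSO basal and 100 uM tamoxifen, and AC50 is fitted with the Hill equation.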

[8] = Cellular Toxicity (caspase-3) HUV-EC-C (AID 656); conditions: HUV-EC-C cells, caspase-3 activation (apoptosis), vehicle = 0, 100 µM tamoxifen = 100%; series mostly up to 92.2 µM
In short: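 Concentration-dependent caspase 3/7 induction was assessed in HUV-EC-C cells exposed for 16 hours. Data scaled between DMSO and tamoxifen (100 uM) controls.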

[9] = Cellular Toxicity (caspase-3) SHSY5Y (AID 657); conditions: SH-SY5Y caspase-3 activation, DMSO zero, 10 µM staurosporine = 100%; series mostly up to 91.7 µM;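 note: cells exposed to compound for 16 hours at 37 °C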
In short: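 Readout: caspase-cleaved peptide-aminoluciferin substrate driving luciferase light in SH-SY5Y neuroblastoma cells after 16 h treatment. Response normalized to DMSO and 10 uM staurosporine controls.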

[10] = Cellular Toxicity (caspase-3) BJ (AID 658); conditions: BJ fibroblasts, luminescence, normalized: DMSO 0%, staurosporine 100%; series mostly up to 91.7 µM
In short: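 Caspase-Glo 3/7 luminescence, read 1 hr after reagent at room temperature, in normal BJ fibroblasts exposed 16 hours at 37 °C. AC50 values from Hill-equation concentration-response, scaled between DMSO basal and 10 uM staurosporine as 100%.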

[11] = Cellular Toxicity (caspase-3) MRC-5 (AID 659); conditions: MRC-5 cells, luminescence, normalized: DMSO 0%, 10 µM staurosporine 100%; series mostly up to 91.7 µM
In short: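 Luminescent Caspase-Glo 3/7 read-out (1 h, room temperature) after a 16 h, 37 °C compound exposure of MRC-5 lung fibroblasts at 1500 cells/well. Concentration-response AC50 from Hill equation; 0% DMSO, 100% 10 uM staurosporine.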

[12] = Cellular Toxicity (caspase-3) Mesangial (AID 660); conditions: mesangial cells, normalized: DMSO 0%, 100 µM tamoxifen 100%; series mostly up to 91.7 µM;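 note: combined caspase 3 and 7 activity read by Caspase-Glo luminescence; cells exposed to compound for 16 h before the caspase read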
In short: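 Seed cells derived from normal human renal glomeruli, incubate 5 h, add compounds across concentrations and incubate 16 h at 37 °C. Caspase 3/7 activation is then quantified by luciferase light, with AC50 derived by Hill modeling.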

[13] = Cellular Toxicity (caspase-3) SK-N-SH (AID 661); conditions: SK-N-SH caspase-3 activation, qHTS, DMSO as zero, staurosporine as full; series mostly up to 91.7 µM
In short: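 Cells were seeded and incubated 5 hr at 37 °C, dosed with compound over a concentration range for 16 hr, then given Caspase-Glo 3/7 reagent for 1 hr at room temperature before luminescence reading.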

[14] = Cellular Toxicity (caspase-3) Hek293 (AID 664); conditions: HEK293 caspase-3 activation, DMSO = 0%, 100 µM tamoxifen = 100%; series mostly up to 92.2 µM;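 note: cells exposed to compound for 16 h at 37 °C before readout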
In short: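 qHTS, HEK293 (human embryonic kidney), 16 h cpd exposure in complete medium. Caspase-3/7 activation = luminescence increase; normalized to DMSO/100 uM tamoxifen; Hill-fit AC50.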

[15] = Cellular Toxicity (caspase-3) NIH 3T3 (AID 666); conditions: NIH 3T3 caspase-3 activation, apoptosis/toxicity, 0% DMSO, 100% is 100 µM tamoxifen; series mostly up to 92.2 µM;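 note: 0% = DMSO basal and 100% = 100 µM tamoxifen stimulation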
In short: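 Cells were plated at 1000 per well and incubated 5 hr at 37°C, then compound was added for 16 hr. Caspase-Glo 3/7 reagent followed for 20 min at room temperature before luminescence was read.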

[16] = Cellular Toxicity (caspase-3) Renal Proximal Tubule (AID 667); conditions: renal proximal tubule cells, primary cells freshly taken from rat, solvent-only wells 0%, staurosporine 100%; series mostly up to 91.7 µM;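 note: cells exposed to compound for 16 hours at 37 °C before detection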
In short: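 Caspase-Glo 3/7 read-out, rat primary kidney proximal tubule cells. Compound exposure 16 h, 37 °C; detection after 1 h at RT. Activity scaled to DMSO and 10 uM staurosporine.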

[17] = qHTS Assay for Identification of Small Molecule Inducers of Hypoxia Response (AID 2120; active = well fitted curve in the direction sought with a large enough effect in the signal ratio, with a control signal flat, not every such curve was filed as active; the % refers to the signal ratio; note: 0% is about no effect); conditions: hypoxia response reporter cells, beta-lactamase ratio readout; series mostly up to 104 µM
In short: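 Cell-based qHTS for reporter induction: hypoxia response element controlled beta-lactamase in ME-180 cells. Compounds incubated 17 h at 37 degrees C; activity from blue/green (460/530 nm) ratio, inducers ranked by AC50.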

[18] = qHTS assay for small molecule antagonists of retinoid X receptor alpha signaling (AID 588546); conditions: HEK293T RXRa-UAS-bla, beta-lactamase ratio, antagonist mode; measured here: W530 green channel, cytotoxicity proxy;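 note: cells stimulated with 9-cis-retinoic acid as agonist; % is set by controls: 0 for no effect and ±100 for the full control effect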
In short: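 Beta-lactamase reporter inhibition, read as CCF4 fluorescence ratio (ex 405, em 460/530 nm) after 2 h at RT. HEK293T UAS-bla cells, 2500/well, were stimulated with 9-cis-RA at 500 or 100 nM final alongside test compound for 18 h at 37 C.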

[19] = target: Peroxisome proliferator-activated receptor alpha (Homo sapiens) (UniProt Q07869); test: qHTS assay for small molecule agonists of the peroxisome proliferator-activated receptor alpha (PPARalpha) signaling pathway (AID 651778); conditions: PathHunter PPARalpha complementation, chemiluminescence, 6 h; max response: stronger effect = higher value; note: % of control where 0% means no effect
In short: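 Chemiluminescence from complemented enzyme reported PPARalpha activation in cells after 6 hr of compound treatment at 37 C. The detection reagent was incubated for 60 min at room temperature, and compounds were scored as agonists.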

[20] = qHTS assay for cell viability of HEK293 cells (AID 743288); conditions: ATP luminescence (CellTiter-Glo), 18 h; max response: stronger effect = lower value; note: % is set by controls: 0 for no effect and ±100 for the full control effect; nearly all actives have a fitted effect of over 50% in size
In short: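 HEK293, 18 h, 37 C, ATP luminescence. Cells at 2,000/well were allowed at least 5 h to settle before dosing; CellTiter-Glo developed 30 min at RT.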

Peroxisome proliferator-activated receptor alpha (Homo sapiens), sequence (Q07869 whole entry, looked up): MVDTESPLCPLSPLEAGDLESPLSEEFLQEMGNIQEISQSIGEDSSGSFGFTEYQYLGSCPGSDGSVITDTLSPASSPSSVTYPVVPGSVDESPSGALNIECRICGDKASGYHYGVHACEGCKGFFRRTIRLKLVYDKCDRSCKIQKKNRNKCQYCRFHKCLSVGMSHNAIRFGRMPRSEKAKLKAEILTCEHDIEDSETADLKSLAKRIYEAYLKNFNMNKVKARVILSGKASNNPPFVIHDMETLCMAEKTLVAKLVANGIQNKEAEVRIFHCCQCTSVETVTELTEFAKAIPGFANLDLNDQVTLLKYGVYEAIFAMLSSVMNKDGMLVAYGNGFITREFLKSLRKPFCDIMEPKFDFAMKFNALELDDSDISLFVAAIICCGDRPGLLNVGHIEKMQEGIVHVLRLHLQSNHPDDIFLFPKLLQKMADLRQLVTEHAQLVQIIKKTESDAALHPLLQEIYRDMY

CN(C)C=O
inactive: Potency [1] > 92 µM | Potency [2] > 92 µM | Potency [3] | outcome [4] | Potency [5] | activity change, negative = cytotoxicity [6] 4.53% and 11.4% | outcome [7] | outcome [8] | outcome [9] | outcome [10] | outcome [11] | outcome [12] | outcome [13] | outcome [14] | outcome [15] | outcome [16] | outcome [17] | max response [19] 18% and -2.47% and -1.42% | max response [20] -10.8% and 1.33% and 0.809%
4.64% and -5.61%: max response [18]

COc1cccc(-c2nc(NCCN3CCOCC3)c3ccccc3n2)c1
inactive: Potency [3]

C=Cc1ccccc1Cl
inactive: Potency [1] > 92 µM | Potency [2] > 92 µM | Potency [3] | outcome [4] | Potency [5] | activity change, negative = cytotoxicity [6] 4.39% | outcome [7] | outcome [8] | outcome [9] | outcome [10] | outcome [11] | outcome [12] | outcome [13] | outcome [14] | outcome [15] | outcome [16] | outcome [17] | max response [19] -0.389% | max response [20] 6.21%
-3.63%: max response [18]

O=[N+]([O-])c1cccc(Cl)c1Cl
inactive: Potency [1] > 92 µM | Potency [2] > 92 µM | outcome [4] | Potency [5] | activity change, negative = cytotoxicity [6] 4.81% | outcome [7] | outcome [8] | outcome [9] | outcome [10] | outcome [11] | outcome [12] | outcome [13] | outcome [14] | outcome [15] | outcome [16] | outcome [17] | max response [19] -3.44% and -1.57% | max response [20] -3.06% and -4.76%
3.16% and 3%: max response [18]

Nc1ccc(Cl)cc1Cl
2.24% and -0.667%: max response [18]
inactive: Potency [1] > 92 µM | Potency [2] > 92 µM | Potency [3] | outcome [4] | Potency [5] | activity change, negative = cytotoxicity [6] 2.81% | outcome [7] | outcome [8] | outcome [9] | outcome [10] | outcome [11] | outcome [12] | outcome [13] | outcome [14] | outcome [15] | outcome [16] | outcome [17] | max response [19] 3.51% and 0.0732% | max response [20] 1.15% and -5.99%

C=CCOC(=O)c1ccccc1C(=O)OCC=C
-4.9% and -9.66%: max response [18]
inactive: Potency [1] > 92 µM | Potency [2] > 92 µM | Potency [3] | outcome [4] | Potency [5] | activity change, negative = cytotoxicity [6] -9.3% | outcome [7] | outcome [8] | outcome [9] | outcome [10] | outcome [11] | outcome [12] | outcome [13] | outcome [14] | outcome [15] | outcome [16] | outcome [17] | max response [19] 16.2% and -0.609% | max response [20] 7.73% and -19.3%

COCC(=O)O
inactive: Potency [1] > 92 µM | Potency [2] > 92 µM | outcome [4] | Potency [5] | activity change, negative = cytotoxicity [6] 2.06% | outcome [7] | outcome [8] | outcome [9] | outcome [10] | outcome [11] | outcome [12] | outcome [13] | outcome [14] | outcome [15] | outcome [16] | outcome [17] | max response [19] -0.223% and -0.993% | max response [20] -1.06% and 2.91%
10.5% and -3.07%: max response [18]
